One compound from the supplement of paper PMC10477191 can be followed below.

± gives the standard deviation of the averaged measurements.

For the assay, the system named is Drosophila ezoana antennal basiconic sensillum ab8. The experiment in a line: odor-evoked OSN spike response (post minus pre-stimulus); higher = stronger neuronal excitation. Particulars: odor dilution: 10^-4. The procedure: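 Single sensillum recordings from antennal basiconic sensilla of D. ezoana. A 500 ms pulse of odorant (10^-4 in mineral oil or DMSO) was delivered; the response is the change in action potential frequency between the 1 s pre- and post-stimulus windows (spikes/s).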
On to `CC(C)=O` [acetone], for which the “odor-evoked OSN spike response” value worked out at 66.9 ± 31 spikes/s.
